Screening results (PubChem)
HIF-2a block: blocks HIF-2a reporter activity; inhibition, % at 18.8 µM; 786-0 RCC cells HIF-2a reporter, luciferase luminescence, overnight; 360,000 compounds, 0.72% hits;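 active = inhibition of the luminescence signal of 40% or more relative to plate controls, in a single-dose primary screen at 18.75 µM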
Shn3 3UTR inh: inhibitors of Schnurri-3 3'UTR reporter in osteoblasts | Clone20 osteoblast Shn3 3'UTR firefly luciferase, 24 h | inhibition, % at 12.5 µM | 360,000 compounds, 0.52% hits | AID 588674;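 active = mean inhibition of at least 75% with every replicate also reaching 75%; inconclusive = mean inhibition at least 75% but some replicate below; inactive = mean inhibition below 75%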;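 note: 0% = median of neutral control wells and 100% = pilot-screen positive control compound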
MITF TRPM1 inh: reduces MITF-dependent TRPM1 promoter luciferase signal. inhibition, % at 12.5 µM. 330,000 compounds, 0.83% hits. SK-MEL-5 TRPM1 promoter luciferase, 24 h;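 active = mean inhibition across replicates of 60% or more, whatever share of single replicates reaches that level; inconclusive = some that reach 60%, reason not given; inactive = mean inhibition across replicates below 60%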
Peg3 prom inh: reduces Peg3 promoter-driven luciferase expression in HeLa. HeLa PEG-Prom luciferase reporter, luminescence, overnight. inhibition, % at 20 µM. 360,000 compounds, 1.7% hits;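 active = inhibition of at least 50% at 20 µM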
CF NFkB inh: blocks PAF-induced NF-kB reporter in cystic fibrosis cells; inhibition, % at 5 µM; KKLEB NF-kB-GFP reporter, GFP fluorescence overnight; AID 588850; 360,000 compounds, 0.86% hits;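 active = at least 50% inhibition at 5 µM, scaled per plate between neutral and stimulator controls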;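 note: PAF is a Pseudomonas aeruginosa culture filtrate used as stimulus; plate controls were PAF-stimulated DMSO wells for no effect and unstimulated DMSO wells for full effect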
KKLEB tox: reduces viability of KKLEB cystic fibrosis airway cells | KKLEB CF airway cells viability, ATPlite luminescence, overnight; active compounds read low; cells stimulated with P. aeruginosa culture filtrate | activity change (cytotoxicity), % at 5 µM | 360,000 compounds, 0.36% hits | AID 602141;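 active = corrected activity change at or below -50% at 5 µM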
Numbers without * were called inactive; ? = inconclusive; . = not tested or not shown. Most compounds without a hit are left out; they make up all but 2.8% or so of the library.

SMILES	HIF-2a block	Shn3 3UTR inh	MITF TRPM1 inh	Peg3 prom inh	CF NFkB inh	KKLEB tox
O=C1CCCC2=C1C1(CCCC1)N=C(Nc1nc3cc(-c4ccccc4)ccc3o1)N2	-81	28	.	-10	35	-13
CCOC(=O)N1CCN(CC(=O)Nc2ccc(C)c(Br)c2)CC1	14	15	21	14	6	-14
CN(C)c1ccc(/C=C2\CCCCC2=O)cc1	-187	-91	-38	-237	10	-1
CCOC(=O)N1CCN(C(=O)Cn2nc(C)n3nc(-c4ccccc4)cc3c2=O)CC1	7	11	3	6	-23	-1
Oc1ccc(C[C@H]2CN([C@@H](Cc3ccccc3)CN3CCC[C@@H]3CN3C(=S)NC[C@@H]3Cc3ccccc3)C(=S)N2CC2CCCCC2)cc1	0	-5	.	-1	24	-10
COC(=O)[C@]12CCCCC=C1N(Cc1ccc3c(c1)OCO3)C(=O)[C@H](CC(=O)NCC13CC4CC(CC(C4)C1)C3)C2	3	.	.	.	.	.
OC[C@H]1O[C@@H](Oc2ccc(O)cc2)[C@H](O)[C@@H](O)[C@@H]1O	-2	88*	14	7	-6	10
COc1ccccc1/C=N/NC(=O)C(=O)Nc1ccccc1OC(F)(F)C(F)F	8	-1	-7	4	-6	-3
COc1ccc(CC(N)c2csc(NC(=O)Nc3ccc(F)cc3)n2)cc1 (stereo not drawn)	10	5	.	55*	-10	5
COc1ccc(C(C(=O)NCc2ccccc2)N(Cc2ccco2)C(=O)c2snc(C(N)=O)c2N)cc1 (stereo not drawn)	14	15	.	46	30	12
O=C(Nc1cnn(C23CC4CC(CC(C4)C2)C3)c1)c1cnn2c(C(F)(F)F)cc(-c3ccco3)nc12	2	14	75*	71*	16	-25
CCCCC(Nc1ncnc2ccccc12)C(=O)O (stereo not drawn)	-6	-17	19	5	-17	-9
COc1ccccc1-c1ccc2c(c1)C(C)(Cc1cc(Cl)ccc1C(F)(F)F)C(=O)N2 (stereo not drawn)	-9	38	.	78*	11	0
CCOc1ccc(S(=O)(=O)Nc2ccccc2C(=O)N2CCOCC2)cc1	8	-10	-5	-6	-8	8
COc1ccc(Nc2c3c(nc4ccccc24)CCC3)cc1	27	31	21	40	22	-12
CCc1ccc(-c2cc(C(=O)Nn3cnnc3)c3ccccc3n2)cc1	11	15	66*	37	-1	-32
O=C(N/N=C/c1ccc(N2CCOCC2)cc1)c1ccccc1OCCOc1ccccc1	-3	4	12	62*	11	-13
COc1ccc(-n2c(C)cc(C(=O)CCl)c2C)cc1	40*	57	95*	101*	0	-17
c1ccc(CNc2nc(NCc3cccs3)nc3ccsc23)cc1	-8	34	.	11	0	-20
CN(C)CCC(=O)N1C/C(=C/c2ccccc2)C(=O)/C(=C\c2ccccc2)C1	92*	41	101*	109*	95*	-71*
c1ccc(-c2ncc3c(ccc4ccccc43)n2)cc1	-35	15	0	-81	-15	-54*
Cc1ccc(O)c(N=Nc2nccs2)c1	-6	93*	20	-6	8	4
Clc1ccccc1/C=N/NC1=Nc2cccc3cccc1c23	-203	-88	-32	-192	-21	-14
CCOC(=O)O[C@]1(C(=O)COC(=O)CC)CC[C@H]2[C@@H]3CCC4=CC(=O)C=C[C@]4(C)[C@H]3[C@@H](O)C[C@@]21C	16	9	-1	-30	77*	9
Cc1cc(OCC(=O)Nc2cccnc2)c2c(C)cc(=O)oc2c1	-11	19	5	-2	-39	5
SMILES	HIF-2a block	Shn3 3UTR inh	MITF TRPM1 inh	Peg3 prom inh	CF NFkB inh	KKLEB tox
CCCCNC(=NCc1cccc(C(F)(F)F)c1)Nc1ccccc1	-4	3	-2	76*	11	-8
COc1ccccc1OCC(=O)N1CCN(S(=O)(=O)c2ccc(Cl)cc2)CC1	0	-25	-7	-6	28	-15
Cc1cnc(C(=O)NC2CC(C)(C)Cc3c2cnn3-c2cccc(F)c2)cn1 (stereo not drawn)	-16	-5	-11	-29	17	-16
CC(C)CC(=O)/C(=C/c1ccc(N(C)C)cc1)n1cncn1	-1	23	11	-9	-7	4
CCOC(=O)c1cnc2c(c(C)nn2-c2ccc(C)cc2)c1Cl	6	-26	21	101*	23	-3
C=CCN1c2ccccc2[C@]23C[C@@H](C(=O)OC)N(C(=O)c4cccs4)C2=NC(C(=O)OC)=C(C(=O)OC)[C@H]13	16	39	-6	75*	47	-20
CCCNc1nc2c(c(=O)n(C)c(=O)n2C)n1Cc1cccc(C)c1	13	96*	14	12	-7	-5
CCCCCCCCCCCCC/C=C/[C@@H](O)[C@@H](N)CO	6	-29	9	55*	-8	-1
CCN(CC)CCOc1ccc(Br)cc1	11	-7	-8	10	-5	-4
Cc1ccc(/C=C/C(=O)c2ccc(C)cc2)cc1	-152	-19	-49	-196	-17	2
O=C(Cc1ccccc1)N1CCNCC1	9	12	14	1	-4	-9
O=C(NC(Nc1nc2ccc([N+](=O)[O-])cc2s1)(C(F)(F)F)C(F)(F)F)c1cccnc1	12	83	78*	12	55*	-48
COc1cccc(-c2nn(C)c3sc(C(=O)N4CCN(c5ccccn5)CC4)cc23)c1	-7	73	37	57*	6	-5
COCCC1CCCCN1C(=O)c1cc(COc2ccc(C)nc2)on1 (stereo not drawn)	-65	21	-3	-53	69*	-95*
CC(C)(C)c1ccc(OC(=O)Nc2ccc(O)c(C(=O)O)c2)cc1	69*	-32	1	5	-14	10
COc1ccc(OCc2cc(C(=O)NC(C)Cn3cncn3)no2)c(Cl)c1 (stereo not drawn)	-138	-56	-36	-171	-48	16
COc1ccccc1N1CCN(C(=O)CCCn2c(=S)[nH]c3ccccc3c2=O)CC1	8	11	.	68*	-11	0
Cc1coc2c1C(=O)C(=O)c1c-2ccc2c(C)cccc12	-87	-65	.	46	34	-28
